# Measured values from PubChem BioAssay (EPA / NIEHS).
# Calls of active or inactive are those of the source. Rule for the calls: active = hit-call score of the fitted dose curve at least 0.9, where 1 is the maximum; inactive = score below 0.9.
# What was measured:
# [1] = read-out: Matrix Metallopeptidase 1 (MMP1), MMP1 (gene 4312); assay: BSK_hDFCGF_MMP1: BioMAP Diversity Plus: hDFCGF Assay for Matrix Metallopeptidase 1 (MMP1) Biomarker Activity (AID 2283064); conditions: primary human foreskin fibroblasts; actives raise or lower the signal
# How it was run: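 ELISA read-out of MMP1 from human foreskin fibroblasts (primary skin cells), 24 h post-dose. Gain or loss of signal was fitted bidirectionally versus DMSO negative control; cytotoxicity was checked by SRB in parallel cultures.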
# [2] = read-out: Vascular cell adhesion molecule 1 (VCAM1), VCAM1 (gene 7412); assay: BSK_hDFCGF_VCAM1: BioMAP Diversity Plus: hDFCGF Assay for Vascular cell adhesion molecule 1 (VCAM1) Biomarker Activity (AID 2283065); conditions: primary human foreskin fibroblasts; actives raise or lower the signal
# How it was run: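 ELISA readout of VCAM-1 on human dermal fibroblast primary cultures, 24 h after chemical exposure. Gain or loss of signal fitted in both directions against DMSO baseline.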
# [3] = read-out: Plasminogen activator inhibitor-1 (PAI1), SERPINE1 (gene 5054); assay: BSK_hDFCGF_PAI1: BioMAP Diversity Plus: hDFCGF Assay for Plasminogen activator inhibitor-1 (PAI1) Biomarker Activity (AID 2283066); conditions: primary human foreskin fibroblasts; actives raise or lower the signal
# How it was run: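 Human skin fibroblast cultures receive chemical for 24 h before PAI-1 is measured by ELISA; signal changes are fitted bidirectionally against DMSO-treated wells.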
# [4] = read-out: Intercellular Adhesion Molecule 1 (ICAM1), ICAM1 (gene 3383); assay: BSK_KF3CT_ICAM1: BioMAP Diversity Plus: KF3CT Assay for Intercellular Adhesion Molecule 1 (ICAM1) Biomarker Activity (AID 2283067); conditions: primary human keratinocytes with fibroblasts; actives raise or lower the signal
# How it was run: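 Cell-surface ICAM-1 was measured by ELISA 24 h after dosing primary human skin keratinocytes co-cultured with fibroblasts. Parallel SRB staining tracked overt cytotoxicity. Gain or loss of signal was fitted relative to DMSO.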
# [5] = read-out: Interferon-gamma inducible Protein 10 (IP10), CXCL10 (gene 3627); assay: BSK_KF3CT_IP10: BioMAP Diversity Plus: KF3CT Assay for Interferon-gamma inducible Protein 10 (IP10) Biomarker Activity (AID 2283068); conditions: primary human keratinocytes with fibroblasts; actives raise or lower the signal
# How it was run: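 Signal is secreted/surface IP-10 by ELISA in a human primary skin co-culture of keratinocytes and foreskin fibroblasts, taken 24 h post-dosing; DMSO served as negative control.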
# [6] = BSK_KF3CT_SRB: Viability Assessment in the BioMAP Diversity Plus: KF3CT Assay (AID 2283069); conditions: primary human keratinocytes with fibroblasts;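 note: total protein by sulforhodamine B staining as a cytotoxicity measure; read 24 h after compound addition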
# How it was run: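 SRB read-out at 560 nm (0.1% stain, TCA-fixed cells) gauges overt cytotoxicity in a human skin keratinocyte–fibroblast co-culture 24 h post-dosing. Signal change was fitted bidirectionally relative to DMSO control.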
# [7] = read-out: Interleukin-1 alpha (IL1a), IL1A (gene 3552); assay: BSK_KF3CT_IL1a: BioMAP Diversity Plus: KF3CT Assay for Interleukin-1 alpha (IL1a) Biomarker Activity (AID 2283070); conditions: primary human keratinocytes with fibroblasts; actives raise or lower the signal
# How it was run: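 Primary skin co-culture (keratinocytes, foreskin fibroblasts), 24 h exposure; ELISA for IL-1a; bidirectional curve fit vs DMSO.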
# [8] = read-out: TIMP metallopeptidase inhibitor 2 (TIMP2), TIMP2 (gene 7077); assay: BSK_KF3CT_TIMP2: BioMAP Diversity Plus: KF3CT Assay for TIMP metallopeptidase inhibitor 2 (TIMP2) Biomarker Activity (AID 2283071); conditions: primary human keratinocytes with fibroblasts; actives raise or lower the signal
# How it was run: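 Measurements come from ELISA detection of TIMP-2 at 24 hours in a dosed human keratinocyte and foreskin fibroblast co-culture. DMSO serves as negative control and baseline.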
# [9] = read-out: C-C motif chemokine 2 (Homo sapiens) (UniProt P13500); assay: BSK_KF3CT_MCP1: BioMAP Diversity Plus: KF3CT Assay for Monocyte Chemoattractant Protein 1 (MCP1/CCL2) Biomarker Activity (AID 2283073); conditions: primary human keratinocytes with fibroblasts; actives raise or lower the signal
# How it was run: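 ELISA read-out of MCP-1, 24 h post-dose, in primary human skin keratinocytes co-cultured with fibroblasts. Parallel SRB staining monitors cytotoxicity; changes fitted both directions relative to DMSO.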
# [10] = read-out: Matrix Metallopeptidase 9 (MMP9), MMP9 (gene 4318); assay: BSK_KF3CT_MMP9: BioMAP Diversity Plus: KF3CT Assay for Matrix Metallopeptidase 9 (MMP9) Biomarker Activity (AID 2283074); conditions: primary human keratinocytes with fibroblasts; actives raise or lower the signal
# How it was run: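 ELISA read-out of MMP-9 at 24 h post-dosing in a co-culture of human skin keratinocytes and foreskin fibroblasts. Gain or loss of signal was fitted in both directions against DMSO.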
# [11] = read-out: urokinase plasminogen activator (uPA), PLAU (gene 5328); assay: BSK_KF3CT_uPA: BioMAP Diversity Plus: KF3CT Assay for urokinase plasminogen activator (uPA) Biomarker Activity (AID 2283075); conditions: primary human keratinocytes with fibroblasts; actives raise or lower the signal
# How it was run: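 Skin co-culture (keratinocytes + foreskin fibroblasts), human primary; 24 h post-dose; uPA by ELISA; gain/loss fit vs DMSO baseline.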
# [12] = read-out: CD40, CD40 (gene 958); assay: BSK_LPS_CD40: BioMAP Diversity Plus: LPS Assay for CD40 Biomarker Activity (AID 2283076); conditions: primary human HUVEC with PBMC; actives raise or lower the signal
# How it was run: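 In the LPS system of human endothelial cells with peripheral blood mononuclear cells, CD40 levels were read by ELISA 24 h post-treatment. Signal changes in either direction were fitted against the DMSO baseline, with parallel SRB protein staining.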
# [13] = read-out: E-selectin (Homo sapiens) (UniProt P16581); assay: BSK_LPS_Eselectin: BioMAP Diversity Plus: LPS Assay for Eselectin Biomarker Activity (AID 2283077); conditions: primary human HUVEC with PBMC; actives raise or lower the signal
# How it was run: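 E-selectin ELISA on LPS-stimulated endothelial cell/PBMC co-cultures, read 24 h post-treatment; gains and losses fitted against DMSO. Parallel SRB staining (0.1% SRB after 10% TCA fixation, 560 nm) flags overt cytotoxicity.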
# [14] = read-out: Interleukin-8 (IL8), CXCL8 (gene 3576); assay: BSK_LPS_IL8: BioMAP Diversity Plus: LPS Assay for Interleukin-8 (IL8) Biomarker Activity (AID 2283078); conditions: primary human HUVEC with PBMC; actives raise or lower the signal
# How it was run: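 ELISA read-out of IL-8 after 24 h chemical treatment of LPS-activated endothelial/PBMC human primary co-cultures. Changes either up or down relative to DMSO; overt cytotoxicity checked by sulforhodamine B staining in parallel wells.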
# [15] = BSK_LPS_SRB: Viability Assessment in the BioMAP Diversity Plus: LPS Assay (AID 2283079); conditions: primary human HUVEC with PBMC;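 note: total protein by sulforhodamine B absorbance as a cytotoxicity measure; measured one day after compound addition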
# How it was run: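 SRB viability endpoint: cells fixed with 10% TCA, stained with 0.1% SRB, read at 560 nm, 24 h post-dose. HUVEC/PBMC co-culture; signal change in either direction scored relative to DMSO.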
# [16] = read-out: Interleukin-1 alpha (IL1a), IL1A (gene 3552); assay: BSK_LPS_IL1a: BioMAP Diversity Plus: LPS Assay for Interleukin-1 alpha (IL1a) Biomarker Activity (AID 2283080); conditions: primary human HUVEC with PBMC; actives raise or lower the signal
# How it was run: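 Readout is IL-1a level by ELISA, 24 h post-dose, fitted as gain or loss relative to DMSO. System: LPS-activated human primary co-culture of vascular endothelium and peripheral blood mononuclear cells, with parallel SRB total-protein cytotoxicity.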
# [17] = read-out: Monocyte Chemoattractant Protein-1 (MCP1), CCL2 (gene 6347); assay: BSK_LPS_MCP1: BioMAP Diversity Plus: LPS Assay for Monocyte Chemoattractant Protein-1 (MCP1) Biomarker Activity (AID 2283081); conditions: primary human HUVEC with PBMC; actives raise or lower the signal;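 for AC50: secreted MCP-1 protein quantified by ELISA in culture supernatant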
# How it was run: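 Secreted MCP-1 read by ELISA at 24 h post-dosing in an LPS-activated co-culture of endothelial cells with peripheral blood mononuclear cells. Fits run in both directions, DMSO as baseline; parallel SRB staining tracks overt cytotoxicity.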
# [18] = BSK_LPS_PGE2: BioMAP Diversity Plus: LPS Assay for Prostaglandin E2 (PGE2) Biomarker Activity (AID 2283082); conditions: primary human HUVEC with PBMC; actives raise or lower the signal
# How it was run: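 Primary human endothelial cells and blood mononuclear cells, co-cultured with LPS, receive test chemical; PGE2 ELISA follows at 24 h, with SRB-stained parallel cultures flagging cytotoxicity.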
# [19] = read-out: Macrophage colony-stimulating factor (MCSF), CSF1 (gene 1435); assay: BSK_LPS_MCSF: BioMAP Diversity Plus: LPS Assay for Macrophage colony-stimulating factor (MCSF) Biomarker Activity (AID 2283083); conditions: primary human HUVEC with PBMC; actives raise or lower the signal
# How it was run: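 Bidirectional fitting against DMSO was applied to M-CSF levels read by ELISA at 24 h post-dose. The system pairs human umbilical vein endothelium with peripheral blood mononuclear cells; parallel SRB staining tracked cytotoxicity.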
# [20] = read-out: Transforming growth factor beta 1 (TGFb1), TGFB1 (gene 7040); assay: BSK_KF3CT_TGFb1: BioMAP Diversity Plus: KF3CT Assay for Transforming growth factor beta 1 (TGFb1) Biomarker Activity (AID 2283072); conditions: primary human keratinocytes with fibroblasts; actives raise or lower the signal
# How it was run: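 TGF-b1 ELISA on a 24 h dosed co-culture of human keratinocytes and foreskin fibroblasts; cytotoxicity tracked in parallel cultures by SRB staining.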
# E-selectin (Homo sapiens), sequence (P16581 whole entry, looked up): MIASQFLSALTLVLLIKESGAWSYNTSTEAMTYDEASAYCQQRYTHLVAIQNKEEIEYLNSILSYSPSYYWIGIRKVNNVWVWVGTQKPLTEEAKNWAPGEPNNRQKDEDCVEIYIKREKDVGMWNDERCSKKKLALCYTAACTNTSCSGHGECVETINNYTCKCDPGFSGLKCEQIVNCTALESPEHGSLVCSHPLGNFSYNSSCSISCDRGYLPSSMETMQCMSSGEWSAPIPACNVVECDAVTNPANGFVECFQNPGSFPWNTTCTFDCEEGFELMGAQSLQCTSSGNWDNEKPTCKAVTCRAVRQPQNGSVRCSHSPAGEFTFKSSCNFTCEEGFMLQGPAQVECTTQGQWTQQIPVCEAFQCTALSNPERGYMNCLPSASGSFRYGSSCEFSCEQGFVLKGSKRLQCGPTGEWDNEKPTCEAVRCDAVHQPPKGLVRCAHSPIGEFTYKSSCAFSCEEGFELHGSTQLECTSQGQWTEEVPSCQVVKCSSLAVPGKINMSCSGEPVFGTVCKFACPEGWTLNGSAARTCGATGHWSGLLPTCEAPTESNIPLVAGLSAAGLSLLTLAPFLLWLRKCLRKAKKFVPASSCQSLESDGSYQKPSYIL
structure (smiles),measurement,setting,value
CCOP(=O)(OCC)SCCSCC,outcome,[1],inactive
same,outcome,[2],inactive
same,outcome,[3],inactive
same,outcome,[4],inactive
same,outcome,[5],inactive
same,outcome,[6],inactive
same,outcome,[7],inactive
same,outcome,[8],inactive
same,outcome,[9],inactive
same,outcome,[10],inactive
same,outcome,[11],inactive
same,outcome,[12],inactive
same,outcome,[13],inactive
same,outcome,[14],inactive
same,outcome,[15],inactive
same,outcome,[16],inactive
same,outcome,[17],inactive
same,outcome,[18],inactive
same,outcome,[19],inactive
CC(C)(C)c1ccccc1O,outcome,[1],inactive
same,outcome,[2],inactive
same,outcome,[3],inactive
same,outcome,[4],inactive
same,outcome,[5],inactive
same,outcome,[6],inactive
same,outcome,[7],inactive
same,outcome,[8],inactive
same,outcome,[9],inactive
same,outcome,[10],inactive
same,outcome,[12],inactive
same,outcome,[13],inactive
same,outcome,[14],inactive
same,outcome,[15],inactive
same,outcome,[16],inactive
same,AC50,[17],3180 nM (active)
same,outcome,[18],inactive
same,outcome,[19],inactive
COc1ccccc1N,outcome,[1],inactive
same,outcome,[2],inactive
same,outcome,[3],inactive
same,outcome,[4],inactive
same,outcome,[5],inactive
same,outcome,[6],inactive
same,outcome,[7],inactive
same,outcome,[8],inactive
same,outcome,[20],inactive
same,outcome,[9],inactive
same,outcome,[10],inactive
same,outcome,[11],inactive
same,outcome,[12],inactive
same,outcome,[13],inactive
same,outcome,[14],inactive
same,outcome,[15],inactive
same,outcome,[16],inactive
same,outcome,[17],inactive
same,outcome,[18],inactive
same,outcome,[19],inactive
CCCCN(CCCC)C(=S)[S-].CCCCN(CCCC)C(=S)[S-].[Ni+2],outcome,[1],inactive
same,outcome,[2],inactive
same,outcome,[3],inactive
same,outcome,[4],inactive
same,outcome,[5],inactive
same,outcome,[6],inactive
same,outcome,[7],inactive
same,outcome,[8],inactive
same,outcome,[20],inactive
same,outcome,[11],inactive
same,outcome,[12],inactive
same,outcome,[13],inactive
same,outcome,[14],inactive
same,outcome,[15],inactive
same,outcome,[16],inactive
same,outcome,[17],inactive
same,outcome,[18],inactive
same,outcome,[19],inactive
O=[N+]([O-])c1cccc2ccccc12,outcome,[1],inactive
same,outcome,[2],inactive
same,outcome,[3],inactive
same,outcome,[4],inactive
same,outcome,[5],inactive
same,outcome,[6],inactive
same,outcome,[7],inactive
same,outcome,[8],inactive
same,outcome,[20],inactive
same,outcome,[9],inactive
same,outcome,[11],inactive
same,outcome,[12],inactive
same,outcome,[13],inactive
same,outcome,[14],inactive
same,outcome,[15],inactive
same,outcome,[16],inactive
same,outcome,[17],inactive
same,outcome,[18],inactive
same,outcome,[19],inactive
C=CC(Cl)CCl (configuration not stated),outcome,[1],inactive
same,outcome,[2],inactive
same,outcome,[3],inactive
same,outcome,[4],inactive
same,outcome,[5],inactive
same,outcome,[6],inactive
same,AC50,[7],79.7 nM (active)
same,AC50,[8],181 nM (active)
same,outcome,[9],inactive
same,AC50,[11],16.9 nM (active)
same,outcome,[12],inactive
same,outcome,[13],inactive
same,outcome,[14],inactive
same,outcome,[15],inactive
same,outcome,[16],inactive
same,outcome,[17],inactive
same,outcome,[18],inactive
same,outcome,[19],inactive
